Laboratory results reported in PubChem BioAssay.
Calls of active or inactive are those of the source. The rule behind the calls is not given here.

How the values were obtained:
[1] = tested on: Botulinum neurotoxin type F light chain protease (Clostridium botulinum); experiment: Clostridium botulinum type F light chain protease inhibitors, microsphere substrate cleavage, validation (AID 588459); conditions: multiplex microsphere protease substrate cleavage assay, flow cytometry; at 10 µM; active compounds read high
[2] = molecular target: Botulinum neurotoxin type A (Clostridium botulinum) (UniProt P0DPI0); experiment: BoNT/A light chain protease inhibitors, biochemical, multiplex microsphere flow cytometry, validation set (AID 588460); conditions: at 10 µM, active compounds read high
[3] = molecular target: Lethal factor (Bacillus anthracis) (UniProt P15917); experiment: Bacillus anthracis lethal factor inhibition, microsphere flow cytometry protease assay, validation at 10 µM (AID 588461); conditions: multiplex microsphere protease cleavage assay, active compounds read high

Measured: inhibition

O=c1c2ccccc2nnn1Cc1cccc2ccccc12
inactive: [1] 0.5% | [2] 0.7% | [3] -9.5%

COc1cc(=O)n(C)c2ccccc12
inactive: [1] -9.2% | [2] -2.1% | [3] -7.3%

CN(C)CC/C=C1\c2ccccc2Sc2ccc(Cl)cc21
inactive: [1] -9.1% | [2] -1.1% | [3] 2.3%

NC(N)=NC(N)=Nc1ccc2ccccc2c1
inactive: [1] 3.6% | [2] 1% | [3] 1.8%

CCOC(=O)c1ccc(N2C(=O)C(CC(N)=O)N(CCc3ccc(OC)c(OC)c3)C2=S)cc1 (stereo not drawn)
inactive: [1] 2% | [2] 1.1% | [3] -0.3%

CC(C)C1CC(CCNCc2ccc(N(C)C)cc2)(c2ccccc2)CCO1 (stereo not drawn)
inactive: [1] -3.7% | [2] -1.8% | [3] -9.1%
